According to PubChem BioAssay (EPA / NIEHS):
Activity calls are given as the source filed them. Rule for the calls: active = hit-call score of the fitted dose curve at least 0.9, where 1 is the maximum; inactive = score below 0.9.

Experiments:
[1] = read-out: Vascular cell adhesion molecule 1 (VCAM1), VCAM1 (gene 7412); assay: BSK_hDFCGF_VCAM1: BioMAP Diversity Plus: hDFCGF Assay for Vascular cell adhesion molecule 1 (VCAM1) Biomarker Activity (AID 2283065); settings: primary human foreskin fibroblasts; actives raise or lower the signal;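 for AC50: VCAM-1 protein level quantified by ELISA after 24 h chemical exposure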
Procedure, shortened: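 Measured after 24 h chemical treatment of primary human skin fibroblasts, VCAM-1 was detected by ELISA and concentration-response analysed in both directions versus DMSO vehicle.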

[2] = read-out: Plasminogen activator inhibitor-1 (PAI1), SERPINE1 (gene 5054); assay: BSK_hDFCGF_PAI1: BioMAP Diversity Plus: hDFCGF Assay for Plasminogen activator inhibitor-1 (PAI1) Biomarker Activity (AID 2283066); settings: primary human foreskin fibroblasts; actives raise or lower the signal
Procedure, shortened: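 Human skin fibroblast cultures receive chemical for 24 h before PAI-1 is measured by ELISA; signal changes are fitted bidirectionally against DMSO-treated wells.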

[3] = read-out: Intercellular Adhesion Molecule 1 (ICAM1), ICAM1 (gene 3383); assay: BSK_KF3CT_ICAM1: BioMAP Diversity Plus: KF3CT Assay for Intercellular Adhesion Molecule 1 (ICAM1) Biomarker Activity (AID 2283067); settings: primary human keratinocytes with fibroblasts; actives raise or lower the signal
Procedure, shortened: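 Bidirectional curve fitting against a DMSO baseline was applied to ICAM-1 ELISA signal from primary human skin co-cultures harvested 24 h after treatment, with SRB staining of parallel wells for overt cytotoxicity.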

[4] = BSK_KF3CT_SRB: Viability Assessment in the BioMAP Diversity Plus: KF3CT Assay (AID 2283069); settings: primary human keratinocytes with fibroblasts;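 note: total protein by sulforhodamine B staining as a cytotoxicity measure; read 24 h after compound addition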
Procedure, shortened: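 Cytotoxicity was gauged by SRB staining (0.1% SRB, 10% TCA fixation, 560 nm) of parallel cultures at 24 h. The cells were primary human skin keratinocytes co-cultured with fibroblasts, and activity was fitted in both directions against DMSO.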

[5] = read-out: Interleukin-1 alpha (IL1a), IL1A (gene 3552); assay: BSK_KF3CT_IL1a: BioMAP Diversity Plus: KF3CT Assay for Interleukin-1 alpha (IL1a) Biomarker Activity (AID 2283070); settings: primary human keratinocytes with fibroblasts; actives raise or lower the signal
Procedure, shortened: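 IL-1a was detected by ELISA 24 h after chemical treatment of a co-culture of human skin keratinocytes and foreskin fibroblasts. Gain or loss of signal was fitted against the DMSO baseline.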

[6] = read-out: TIMP metallopeptidase inhibitor 2 (TIMP2), TIMP2 (gene 7077); assay: BSK_KF3CT_TIMP2: BioMAP Diversity Plus: KF3CT Assay for TIMP metallopeptidase inhibitor 2 (TIMP2) Biomarker Activity (AID 2283071); settings: primary human keratinocytes with fibroblasts; actives raise or lower the signal
Procedure, shortened: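 Measurements come from ELISA detection of TIMP-2 at 24 hours in a dosed human keratinocyte and foreskin fibroblast co-culture. DMSO serves as negative control and baseline.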

[7] = read-out: Transforming growth factor beta 1 (TGFb1), TGFB1 (gene 7040); assay: BSK_KF3CT_TGFb1: BioMAP Diversity Plus: KF3CT Assay for Transforming growth factor beta 1 (TGFb1) Biomarker Activity (AID 2283072); settings: primary human keratinocytes with fibroblasts; actives raise or lower the signal
Procedure, shortened: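 TGF-b1 ELISA on a 24 h dosed co-culture of human keratinocytes and foreskin fibroblasts; cytotoxicity tracked in parallel cultures by SRB staining.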

[8] = read-out: C-C motif chemokine 2 (Homo sapiens) (UniProt P13500); assay: BSK_KF3CT_MCP1: BioMAP Diversity Plus: KF3CT Assay for Monocyte Chemoattractant Protein 1 (MCP1/CCL2) Biomarker Activity (AID 2283073); settings: primary human keratinocytes with fibroblasts; actives raise or lower the signal
Procedure, shortened: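 Biomarker MCP-1 is measured by ELISA in primary human keratinocytes co-cultured with foreskin fibroblasts, 24 h after chemical treatment; DMSO serves as the negative control and activity baseline.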

[9] = read-out: Matrix Metallopeptidase 9 (MMP9), MMP9 (gene 4318); assay: BSK_KF3CT_MMP9: BioMAP Diversity Plus: KF3CT Assay for Matrix Metallopeptidase 9 (MMP9) Biomarker Activity (AID 2283074); settings: primary human keratinocytes with fibroblasts; actives raise or lower the signal;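 for AC50: MMP9 protein level quantified by ELISA in the co-culture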
Procedure, shortened: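 MMP-9 quantified by ELISA after 24 h chemical treatment of primary human skin keratinocyte/fibroblast co-cultures; gain or loss fitted against DMSO, with parallel SRB staining (0.1% SRB, 560 nm) for overt cytotoxicity.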

[10] = read-out: urokinase plasminogen activator (uPA), PLAU (gene 5328); assay: BSK_KF3CT_uPA: BioMAP Diversity Plus: KF3CT Assay for urokinase plasminogen activator (uPA) Biomarker Activity (AID 2283075); settings: primary human keratinocytes with fibroblasts; actives raise or lower the signal
Procedure, shortened: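 ELISA read-out of uPA 24 h after dosing human skin keratinocytes co-cultured with foreskin fibroblasts. Signal change fitted both ways relative to DMSO; sulforhodamine B on parallel cultures marks overt cytotoxicity.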

CD40, CD40 (gene 958) = assay: BSK_LPS_CD40: BioMAP Diversity Plus: LPS Assay for CD40 Biomarker Activity (AID 2283076); settings: primary human HUVEC with PBMC; actives raise or lower the signal
Procedure, shortened: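 Using a multiplexed primary human co-culture (umbilical vein endothelium plus PBMC), CD40 was read by ELISA 24 h after dosing, with cytotoxicity tracked by sulforhodamine B staining of parallel cultures and activity fitted bidirectionally versus DMSO.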

[11] = read-out: E-selectin (Homo sapiens) (UniProt P16581); assay: BSK_LPS_Eselectin: BioMAP Diversity Plus: LPS Assay for Eselectin Biomarker Activity (AID 2283077); settings: primary human HUVEC with PBMC; actives raise or lower the signal
Procedure, shortened: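 Dose chemical onto LPS-driven HUVEC/PBMC co-culture; after 24 h, run ELISA for E-selectin; fit up- and down-going responses relative to DMSO control.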

[12] = read-out: Interleukin-8 (IL8), CXCL8 (gene 3576); assay: BSK_LPS_IL8: BioMAP Diversity Plus: LPS Assay for Interleukin-8 (IL8) Biomarker Activity (AID 2283078); settings: primary human HUVEC with PBMC; actives raise or lower the signal
Procedure, shortened: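 In this LPS system, chemical-treated human umbilical vein endothelium/PBMC co-cultures were harvested at 24 h for IL-8 ELISA.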

[13] = BSK_LPS_SRB: Viability Assessment in the BioMAP Diversity Plus: LPS Assay (AID 2283079); settings: primary human HUVEC with PBMC;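 note: total protein by sulforhodamine B absorbance as a cytotoxicity measure; measured one day after compound addition; fitted in both directions against DMSO so loss or gain of signal counts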
Procedure, shortened: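 Cytotoxicity endpoint in human endothelial–PBMC co-culture: 24 h exposure, then SRB (0.1%) staining, 560 nm read.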

[14] = read-out: Interleukin-1 alpha (IL1a), IL1A (gene 3552); assay: BSK_LPS_IL1a: BioMAP Diversity Plus: LPS Assay for Interleukin-1 alpha (IL1a) Biomarker Activity (AID 2283080); settings: primary human HUVEC with PBMC; actives raise or lower the signal
Procedure, shortened: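 Primary human HUVEC and PBMC co-culture stimulated with LPS is dosed and harvested at 24 h. Both increases and decreases in ELISA-measured IL-1a are scored relative to DMSO.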

[15] = read-out: Monocyte Chemoattractant Protein-1 (MCP1), CCL2 (gene 6347); assay: BSK_LPS_MCP1: BioMAP Diversity Plus: LPS Assay for Monocyte Chemoattractant Protein-1 (MCP1) Biomarker Activity (AID 2283081); settings: primary human HUVEC with PBMC; actives raise or lower the signal;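 for AC50: secreted MCP-1 protein quantified by ELISA in culture supernatant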
Procedure, shortened: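 Values derive from bidirectional fitting against DMSO of ELISA-measured MCP-1 in a human primary endothelial and mononuclear cell co-culture, 24 h after chemical addition under LPS activation.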

[16] = BSK_LPS_PGE2: BioMAP Diversity Plus: LPS Assay for Prostaglandin E2 (PGE2) Biomarker Activity (AID 2283082); settings: primary human HUVEC with PBMC; actives raise or lower the signal;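 for AC50: secreted prostaglandin E2 measured by ELISA in LPS-stimulated co-culture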
Procedure, shortened: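 Primary human endothelial cells and blood mononuclear cells, co-cultured with LPS, receive test chemical; PGE2 ELISA follows at 24 h, with SRB-stained parallel cultures flagging cytotoxicity.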

[17] = read-out: Tissue Factor, F3 (gene 2152); assay: BSK_LPS_TissueFactor: BioMAP Diversity Plus: LPS Assay for Tissue Factor Biomarker Activity (AID 2283084); settings: primary human HUVEC with PBMC; actives raise or lower the signal
Procedure, shortened: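 Read-out: CD142 ELISA, 24 h. System: LPS-driven human endothelial/PBMC co-culture. Analysis: up- or down-signal fitted against DMSO.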

[18] = read-out: Macrophage colony-stimulating factor (MCSF), CSF1 (gene 1435); assay: BSK_LPS_MCSF: BioMAP Diversity Plus: LPS Assay for Macrophage colony-stimulating factor (MCSF) Biomarker Activity (AID 2283083); settings: primary human HUVEC with PBMC; actives raise or lower the signal
Procedure, shortened: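 Bidirectional fit versus DMSO of ELISA-measured M-CSF in co-cultured human umbilical vein endothelial cells and PBMC, sampled 24 h after dosing.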

Measured: AC50

E-selectin (Homo sapiens), sequence (P16581 whole entry, looked up): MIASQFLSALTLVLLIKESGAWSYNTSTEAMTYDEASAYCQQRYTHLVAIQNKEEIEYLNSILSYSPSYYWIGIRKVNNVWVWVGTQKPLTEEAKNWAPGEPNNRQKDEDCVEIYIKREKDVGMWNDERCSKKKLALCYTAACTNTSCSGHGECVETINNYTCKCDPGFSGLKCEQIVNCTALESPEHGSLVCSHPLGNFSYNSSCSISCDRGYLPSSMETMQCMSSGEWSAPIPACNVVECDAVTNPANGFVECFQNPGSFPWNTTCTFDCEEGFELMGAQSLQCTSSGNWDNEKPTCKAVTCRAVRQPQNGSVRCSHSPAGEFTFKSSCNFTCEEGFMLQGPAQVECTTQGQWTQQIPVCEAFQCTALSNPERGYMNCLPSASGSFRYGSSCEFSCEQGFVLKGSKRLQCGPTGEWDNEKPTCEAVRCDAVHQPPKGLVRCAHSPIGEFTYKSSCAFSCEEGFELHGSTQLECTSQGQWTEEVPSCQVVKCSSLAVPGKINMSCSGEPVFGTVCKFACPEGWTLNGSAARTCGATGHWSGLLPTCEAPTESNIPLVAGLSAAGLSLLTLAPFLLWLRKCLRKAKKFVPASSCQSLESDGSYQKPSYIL

NC(=O)O
not listed: [18]
inactive: all other assays above

ClCC(Cl)CCl
inactive: all assays above

O=C1C2(Cl)C3(Cl)C4(Cl)C(Cl)(Cl)C5(Cl)C3(Cl)C1(Cl)C5(Cl)C24Cl (stereo not given)
active: [1] 4.35 µM | [2] 8.81 µM | [3] 33 µM | [4] 8.1 µM | [5] 22.9 µM | [6] 24.2 µM | [7] 6.14 µM | [8] 35.1 µM | [9] 8.52 µM | [10] 11.1 µM | CD40, CD40 (gene 958) 7.66 µM | [11] 11.1 µM | [12] 14.5 µM | [13] 6.4 µM | [14] 7.55 µM | [15] 10.7 µM | [16] 9.92 µM | [18] 10.6 µM | [17] 12 µM

BrCCBr
not listed: [18]
inactive: all other assays above

O=C(O)C(Cl)(Cl)Cl
not listed: [18]
inactive: all other assays above

O=Cc1cccc(Oc2ccccc2)c1
not listed: [18]
inactive: all other assays above
